Shown are actives, neighbours in structure and some others; about 10% of the full set was active somewhere.
p97 ATPase inh: inhibitors of human p97 ATPase, primary screen, biochemical. recombinant p97 ATPase, Kinase-Glo ATP luminescence, 3 h. inhibition, % at 8 µM. hit rate 0.42% among 220,000. AID 1481, 2009; in the data active = inhibition above about 15%
PTEN del growth: growth suppression of PTEN-null HCT116, primary screen, cell-based, CellTiter-Glo. AID 827, 2007. HCT116 PTEN-null viability, 60 h; stronger effect = lower value. hit rate 1.2% among 140,000. viability, % at 10 µM;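 active = viability at or below a set limit, 4 SD under the median of all tested compounds, cut at about 3.7% in these data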;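 note: PTEN knockout HCT116 line with beta catenin targeted HCT116 as companion control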
bCat KO growth: primary screen for growth suppressors in beta-catenin knockout HCT116 cells (colon tumor, human); HCT116 beta-catenin knockout viability, CellTiter-Glo, 60 h; stronger effect = lower value; viability, % at 10 µM; hit rate 1.5% among 140,000;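 active = viability at or under a set limit, the compound median less 4 SD, cut at about 6% in these data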
Insulin prom inh: inhibitors of insulin promoter-driven GFP, primary screen, imaging, TRM-6 cells (human fetal islet line), eGFP reporter, cell count; reporter expression induced with tamoxifen; inhibition, % at 2 µM; hit rate 0.9% among 130,000; AID 1273, 2008;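 active = inhibition above the mean plus 3 SD, with well images judged a real hit on visual review, cut at about 60% in these data, passing the limit was not always enough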
L major viab: Leishmania major promastigote growth inhibition, primary screen; Leishmania major promastigotes, resazurin fluorescence viability; inhibition, % at 10 µM; hit rate 9% among 200,000; in the data active = inhibition above about 50%;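 note: promastigotes grown with compound for 44 hours at 28 °C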
ROMK mod: ROMK potassium channel modulators, primary screen, cell-based, thallium flux, MLSMR library. ATP-sensitive inward rectifier potassium channel 1 (Homo sapiens), P48048. Tet-inducible ROMK, thallium flux fluorescence; actives lie on both sides. B-score at 10 µM. hit rate 2% among 130,000. AID 1918, 2009;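 active = signal ratio slope over the read window, or its plate-corrected B-score, at least 3 SD from the plate mean, either direction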;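 note: B-score of the F/F0 ratio slope over 7 to 12 s after thallium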
Target sequence (P48048 whole entry, looked up): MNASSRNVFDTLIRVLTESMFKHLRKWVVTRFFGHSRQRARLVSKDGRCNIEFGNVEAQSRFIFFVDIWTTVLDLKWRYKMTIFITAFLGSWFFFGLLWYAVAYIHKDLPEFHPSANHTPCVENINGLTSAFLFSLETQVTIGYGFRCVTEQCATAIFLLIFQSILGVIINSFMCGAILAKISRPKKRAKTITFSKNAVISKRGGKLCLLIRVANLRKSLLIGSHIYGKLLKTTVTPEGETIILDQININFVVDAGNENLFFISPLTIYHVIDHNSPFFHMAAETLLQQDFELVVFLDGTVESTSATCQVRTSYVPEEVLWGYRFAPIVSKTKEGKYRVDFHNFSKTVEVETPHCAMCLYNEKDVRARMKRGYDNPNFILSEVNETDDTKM
Numbers stand for hits; - = inactive; . = no result shown.

SMILES	p97 ATPase inh	PTEN del growth	bCat KO growth	Insulin prom inh	L major viab	ROMK mod
Cc1cc(-n2cnc(-c3cn[nH]c3C)n2)no1	-	.	.	.	.	-
COc1ccccc1NC(=O)CSc1nc2n[nH]c(C)c2c(=N)n1-c1ccccc1Cl	-	-	-	-	65	.
COc1cc(-c2nnc(CSc3nnc(Nc4ccc(Oc5ccccc5)cc4)s3)o2)cc(OC)c1OC	-	-	-	.	77	.
COCCNC(=O)CCCn1c(=O)c2ccccc2n(CC(=O)NCCC2=CCCCC2)c1=O	-	-	-	.	-	.
CCOC(=O)COn1c(=O)c[n+]([O-])c2ccccc21	-	-	-	100	-	.
Cc1[nH]n(-c2ccccc2)c(=O)c1C=Nc1cccc2cccnc12	-	-	3.0	-	64	-
O=C(CCC(=O)N1CCN(S(=O)(=O)c2ccc3ccccc3c2)CC1)Nc1cc(Cl)cc(Cl)c1	-	.	.	.	63	-
CN1C(=O)/C(=C/c2cc(C(C)(C)C)c(O)c(C(C)(C)C)c2)NC1=S	-	.	.	-	-	.
COc1cc(CC(=O)Nc2ccc3c(c2)CCC3)cc(OC)c1OC	-	-	-	-	89	.
COc1ccc(/C=N/N2CCOCC2)cc1COc1ccc(Cl)cc1	-	-	-	-	87	-
CCOC(=O)c1c(NC(=O)Cn2cnc([N+](=O)[O-])n2)sc2c1CCCC2	-	-	-	-	92	-
Cc1ccccc1/C=N/Nc1ncnc2nc[nH]c12	-	.	.	.	.	-
Cn1nc(-c2ccc(N3CCN(CCO)CC3)c([N+](=O)[O-])c2)c2ccccc2c1=O	-	.	.	-	99	-
c1ccc(COc2ccc(OCCCN3CCCCC3)cc2)cc1	-	-	-	-	100	-
O=c1c(Cl)c(NCCCO)cnn1-c1nc2ccccc2[nH]1	-	2.0	1.3	-	-	.
O=[N+]([O-])c1ccc(N2CCCC2)cc1NC1CC1	-	-	-	-	-	.
CC(C)=CCCC1=CCC(/C=N/NC(N)=O)C(C)C1 (stereo unspecified)	-	-	-	-	-	.
O=C1c2cccc(OCC(=O)N3N=C(c4cccs4)CC3c3ccc(F)cc3)c2CCN1Cc1cccnc1 (stereo unspecified)	-	-	-	.	85	.
O=C(COC(=O)/C=C/c1ccccc1[N+](=O)[O-])NCC(F)(F)F	-	.	.	.	-	-
CCOC(=O)c1sc2nc(CN3CCN(c4cccc(C(F)(F)F)c4)CC3)[nH]c(=O)c2c1C	-	-	-	.	-	.
COc1cc(C=C2C(=O)c3ccccc3C2=O)ccc1O	-	.	.	.	.	.
Fc1cccc(CN2CCN(Cc3nc(-c4cnccn4)no3)CC2)c1	-	.	.	.	-	-
O=C(NC1CCCCC1)C(c1cccnc1)N(C(=O)CCl)c1ccccc1Cl (stereo unspecified)	-	-	-	-	68	-
COc1ccc2c(c1)CCc1cc(C(=O)O)sc1-2	-	.	.	.	.	.
CCOC(=O)c1ccc(NC(=O)CN2C(=O)CSC(C)C2=O)cc1 (stereo unspecified)	-	-	-	-	-	-
SMILES	p97 ATPase inh	PTEN del growth	bCat KO growth	Insulin prom inh	L major viab	ROMK mod
Cc1ccc(/C=C2\Oc3c(ccc(O)c3CN3CCN(C)CC3)C2=O)cc1	-	.	.	-	-	.
CCCCN(C)C1CCN(C(=S)Nc2ccc(OCC)cc2)CC1	-	.	.	-	82	.
COc1cc(C2C(C#N)=C(N)Oc3c2ccc2ccccc32)ccc1OCC(=O)Nc1ccc(C)cc1 (stereo unspecified)	-	-	-	-	69.1	-
CN1CCN(c2nc(-c3ccncc3)nc3ccccc23)CC1	-	-	-	-	100	.
COc1cccc(NC(=O)c2ccc(CN3CCOCC3)cc2)c1	-	-	-	-	-	.
NC(=O)c1ccccc1NC(=O)Nc1ccc(F)c(Cl)c1	-	.	.	.	-	-
N/C(=N\OC(=O)Oc1ccccc1)c1cccc([N+](=O)[O-])c1	-	-	-	-	59	-
CC1CCC2(CC1)NC(=O)N(Cc1cccc(C(F)(F)F)c1)C2=O (stereo unspecified)	-	.	.	-	100	-
CSc1ncccc1C(=O)N1CCCC(CCC(=O)NCc2ccc(F)c(F)c2)C1 (stereo unspecified)	-	.	.	.	-	-
Cn1c(=O)c2c(nc(NCCCN3CCOCC3)n2Cc2ccc(Cl)cc2)n(C)c1=O	-	.	.	-	58	-
CC1(C)OC(=O)C(=CNn2cnc3ccccc3c2=O)C(=O)O1	-	-	-	82	-	.
COc1ccccc1N(C)S(=O)(=O)c1ccc(C(=O)OCC(=O)N(C)c2ccccc2)cc1	-	.	.	.	97	-
Cn1c(/C=C/c2ccc([N+](=O)[O-])o2)nc2ccccc2c1=O	-	1.5	1.8	-	100.5	.
CCCCN(CC)CCCNC(=S)Nc1ccc2nc(N3CCN(CC)CC3)cc(C)c2c1	-	.	.	.	96	-
CN1c2ccccc2C(C)(C)C12CC(c1ccc(S(=O)(=O)N3CCCCC3)cc1)=NO2 (stereo unspecified)	-	-	-	-	-	-
O=C(NNC(=S)NC(=O)c1ccco1)c1ccc(NC(=O)c2ccccc2)cc1	-	.	.	-	95.6	-
CC(C)CN1CCN(Cc2nc(C(C)C)cs2)CC1CCO (stereo unspecified)	-	.	.	.	-	-
CCc1nc2cc([N+](=O)[O-])c([N+](=O)[O-])cc2[nH]1	-	-	-	75	-	.
COc1ccc(CCn2c(=N)c(C(=O)N3CCN(C)CC3)cc3c(=O)n4ccccc4nc32)cc1	-	-	-	.	87.8	.
COc1ccc(N2CCN(C(=O)CCNS(=O)(=O)c3ccc4c(c3)CCC(=O)N4)CC2)cc1	-	-	-	-	-	-
CCCn1c(CC)nc([N+](=O)[O-])c1S(=O)(=O)c1ccccc1	-	1.2	1.4	-	99.7	.
N#CC(c1ccc(F)cc1)c1ccc(C(=O)c2ccc(F)cc2)cc1 (stereo unspecified)	-	-	-	-	-	-
CN(C)CCNc1ccc(-c2nn(C)c(=O)c3ccccc23)cc1[N+](=O)[O-]	-	.	.	.	90	-
C/C(=N\Nc1ccccn1)c1ccc(S(=O)(=O)NCc2ccco2)cc1	-	-	-	-	-	.
Cc1nc(N(C)Cc2ccccc2)c2nnn(Cc3ccccc3)c2n1	-	-	-	-	-	-
SMILES	p97 ATPase inh	PTEN del growth	bCat KO growth	Insulin prom inh	L major viab	ROMK mod
Cc1ccc(NC(=O)CCn2cccc2)cc1Cl	-	-	-	-	-	-
CN(C)c1ccc2nc3ccc(=[N+](C)C)cc-3sc2c1	-	.	.	-	100	-
CCOC(=O)N1CCN(C(=O)/C(=C\c2ccc(SC)cc2)NC(=O)c2ccccc2)CC1	-	.	.	.	.	.
Cc1ccc(CSc2nnc(CNc3ccc(F)cc3)o2)cc1	-	.	.	-	-	.
CCOc1ccccc1-n1c(=O)c2ccccc2c2ccccc2c1=O	-	-	-	-	77	-
CCOc1cc(/C=N/NC(=O)CN2CCCCC2)ccc1OCc1ccc(Cl)cc1	-	-	-	-	99	-
Cc1cc(N2CCCCC2)nc2ccc(NC(=O)c3ccc(Br)o3)cc12	-	-	-	-	94	-
